Data from PubChem BioAssay (NCI).
Values joined by “and” are separate entries in the source; they are usually repeats but may differ in a detail not shown here. Equal entries are not always repeated. The panel holds about 83,000 compounds, 20% with a hit somewhere; the sample as a whole holds those more often.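 Treatment: one concentration, 48 hours, 96-well format. Scoring: percent growth, with anything below 10 considered active.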 A structure can be active in one record and inactive in another. Active and inactive are the calls of the source.

What was measured:
Assay in all cases: NCI-60 one-dose screen, 48 h (100 = growth as untreated, 0 = no growth, -100 = all killed)
Conditions in all cases: 10 µM unless noted
[1] = test system: NCI/ADR-RES ovarian
[2] = test system: T-47D breast
[3] = test system: BT-549 breast
[4] = test system: MDA-MB-435 melanoma
[5] = test system: SW-620 colon
[6] = test system: MCF7 breast
[7] = test system: HCT-116 colon
[8] = test system: HCC-2998 colon
[9] = test system: KM12 colon

SMILES | growth [1] | growth [2] | growth [3] | growth [4] | growth [5] | growth [6] | growth [7] | growth [8] | growth [9]
N[C@@H](CCC(=O)CCl)C(=O)O | 104% [20 µM] (inactive) | 93% [20 µM] (inactive) | 108% [20 µM] (inactive) | 103% [20 µM] (inactive) | 97.9% [20 µM] (inactive) | 87.9% [20 µM] (inactive) | 104% [20 µM] (inactive) | 111% [20 µM] (inactive) | 100% [20 µM] (inactive)
CCC(=O)C(CC(C)N1CCCCCC1)(c1ccccc1)c1ccccc1 (stereo not drawn) | 102% (inactive) | 95.3% (inactive) | 97.4% (inactive) | 98.3% (inactive) | 99.1% (inactive) | 81.8% (inactive) | 72.1% (inactive) | 97.7% (inactive) | 107% (inactive)
CCCCn1c(=O)c(C(=O)NCc2ccccc2Cl)c(O)c2ccccc21 | 56.2% (inactive) | 85.6% (inactive) | 47.9% (inactive) | 98.5% (inactive) | 78.8% (inactive) | 64.4% (inactive) | 21.4% (inactive) | 93.4% (inactive) | 83.8% (inactive)
CO/N=C1\CC[C@]2(C)[C@H]3CC[C@]4(C)C(=O)CC[C@H]4[C@@H]3C[C@@H]3SC(N)=N[C@@]32C1 | 99.6% (inactive) | 84.4% (inactive) | 106% (inactive) | 91.5% (inactive) | 106% (inactive) | 89.1% (inactive) | 87.2% (inactive) | 103% (inactive) | 97.7% (inactive)
O=C1CCCCC1CN1CCCCC1 (stereo not drawn) | 101% (inactive) | 83.2% (inactive) | 117% (inactive) | 109% (inactive) | 101% (inactive) | 90.9% (inactive) | 101% (inactive) | 97.8% (inactive) | 98.1% (inactive)
COC(=O)CCP(CCC(=O)OC)c1ccccc1 | 106% (inactive) | 112% (inactive) | 90% (inactive) | 97.2% (inactive) | 105% (inactive) | 97.6% (inactive) | 97.6% (inactive) | 104% (inactive) | 111% (inactive)
O=[P+](O)c1cccnc1 | 102% (inactive) | 88.2% (inactive) | 116% (inactive) | 107% (inactive) | 107% (inactive) | 102% (inactive) | 102% (inactive) | 115% (inactive) | 101% (inactive)
CN1C2CCC1[C@@H](COC(=O)c1ccccc1)[C@@H](O)C2 (stereo partly drawn) | 110% (inactive) | 124% (inactive) | 143% (inactive) | 121% (inactive) | 111% (inactive) | 97.3% (inactive) | 101% (inactive) | 105% (inactive) | 103% (inactive)
CN(C)c1ccc(N)cc1 | 104% (inactive) and 85.3% (inactive) | 90.7% (inactive) and 28.5% (inactive) | 107% (inactive) and 72% (inactive) | 107% (inactive) and 43.4% (inactive) | 99.1% (inactive) and 65.6% (inactive) | 87.7% (inactive) and 30.5% (inactive) | 117% (inactive) and 14.8% (inactive) | 106% (inactive) | 107% (inactive) and 34.7% (inactive)
C=CCOC(=O)C(Br)CC (stereo not drawn) | 107% (inactive) | 95.8% (inactive) | 111% (inactive) | 109% (inactive) | 104% (inactive) | 103% (inactive) | 104% (inactive) | 101% (inactive) | 112% (inactive)
c1ccc(CCN2CCCCC2)nc1 | 109% (inactive) | 91.1% (inactive) | 99.8% (inactive) | 100% (inactive) | 112% (inactive) | 96.5% (inactive) | 99.9% (inactive) | 119% (inactive) | 110% (inactive)
O=C1NC(=O)C(=Cc2ccccc2)C(=O)N1 | 100% (inactive) and 103% (inactive) | 94.8% (inactive) and 105% (inactive) | 106% (inactive) and 116% (inactive) | 113% (inactive) and 104% (inactive) | 103% (inactive) and 105% (inactive) | 145% (inactive) and 102% (inactive) | 94% (inactive) and 102% (inactive) | 99.6% (inactive) and 117% (inactive) | 114% (inactive) and 108% (inactive)
O=Cc1cn(Cc2ccccc2)c2ccccc12 | 82.1% (inactive) | 41.4% (inactive) | 95.1% (inactive) | 125% (inactive) | 92.4% (inactive) | 84.8% (inactive) | 68.4% (inactive) | 33.5% (inactive) | 101% (inactive)
O=P1(N(CCCl)CCCl)NCCCO1 (stereo not drawn) | 108% (inactive) | 113% (inactive) | 106% (inactive) | 107% (inactive) | 102% (inactive) | 96.8% (inactive) | 104% (inactive) | 100% (inactive) | 111% (inactive)
CCOP(=O)(OCC)C(=O)N(CC)CC | 102% (inactive) | 96.3% (inactive) | 95.1% (inactive) | 97.8% (inactive) | 99.6% (inactive) | 95.2% (inactive) | 104% (inactive) | 110% (inactive) | 98.2% (inactive)
N#CCCc1ccccc1 | 104% (inactive) | 112% (inactive) | 106% (inactive) | 104% (inactive) | 102% (inactive) | 92% (inactive) | 104% (inactive) | 103% (inactive) | 109% (inactive)
C[C@]12CCc3sc(Nc4ccc(F)cc4)nc3C1=CC[C@@H]1[C@@H]2CC[C@]2(C)C(=O)CC[C@@H]12 | 80.3% (inactive) | 80% (inactive) | 43.8% (inactive) | 57% (inactive) | 35.4% (inactive) | 20% (inactive) | 17.7% (inactive) | 95.1% (inactive) | 72.2% (inactive)
CCCCCCCCCCCCCCCCCCn1cc[n+](C)c1 | 20.9% (inactive) and -7.98% (active) | 35.9% (inactive) and 17% (inactive) | -55.6% (active) and -55% (active) | -56.4% (active) and -70.8% (active) | -45.2% (active) and -38.1% (active) | -33.8% (active) and 6.12% (active) | -18.2% (active) and -51.5% (active) | -80.7% (active) and -80.9% (active) | -47.8% (active) and -61.9% (active)
O=[N+]([O-])c1ccc2scc3c4ccccc4nc-3c2c1 | 10.7% (inactive) | -24.3% (active) | 22.7% (inactive) | -2.05% (active) | -76.4% (active) | -64.6% (active) | -98.7% (active) | 95.7% (inactive) | 1.98% (active)
CC[C@H](C)[C@H](NC(=O)[C@H]1CCCCN1C)C(=O)N(C)[C@H](C[C@@H](OC(C)=O)c1nc(C(=O)NC23C4C5C2C2C3C4C52C(=O)OC)cs1)C(C)C (stereo partly drawn) | 10.9% (inactive) | 73.3% (inactive) | -36% (active) | -0.902% (active) | 41.9% (inactive) | 13.7% (inactive) | 7.22% (active) | 9.29% (active) | -3.83% (active)
Oc1ccccc1C=NCCN=Cc1ccccc1O | 103% (inactive) | 103% (inactive) | 106% (inactive) | 108% (inactive) | 100% (inactive) | 97.7% (inactive) | 94.2% (inactive) | 105% (inactive) | 104% (inactive)
O=C(NCCCN1CC1)Nc1cccc2ccccc12 | 101% (inactive) | 86.4% (inactive) | 90.3% (inactive) and 105% (inactive) | 108% (inactive) and 88% (inactive) | 99% (inactive) and 89.6% (inactive) | 82% (inactive) and 77.9% (inactive) | 98.1% (inactive) and 94.2% (inactive) | 97.9% (inactive) and 93.4% (inactive) | 103% (inactive) and 102% (inactive)
CC(C)c1cccc(C(C)C)c1O | 108% (inactive) and 106% (inactive) | 95% (inactive) and 93.2% (inactive) | 104% (inactive) and 97.8% (inactive) | 104% (inactive) and 100% (inactive) | 106% (inactive) and 112% (inactive) | 91.1% (inactive) | 101% (inactive) and 95.8% (inactive) | 105% (inactive) and 115% (inactive) | 111% (inactive) and 105% (inactive)
NC1CN2CCC1CC2 (stereo not drawn) | 101% (inactive) | 91% (inactive) | 95% (inactive) | 104% (inactive) | 99.7% (inactive) | 90.5% (inactive) | 109% (inactive) | 114% (inactive) | 115% (inactive)
C/C(=C(\c1ccc(OCCN2CCOCC2)cc1)c1ccc(OC(=O)Cc2ccccc2)cc1)c1ccc(Cl)cc1 | 95.8% (inactive) | 78% (inactive) | 91.1% (inactive) | 91.4% (inactive) | 98.6% (inactive) | 83.5% (inactive) | 75.7% (inactive) | 88.4% (inactive) | 99.3% (inactive)
O=[N+]([O-])c1ccc(OCc2ccc(S(=O)(=O)F)c(Cl)c2)c(Cl)c1 | 102% (inactive) | 97% (inactive) | 91.6% (inactive) | 113% (inactive) | 98.8% (inactive) | 92.8% (inactive) | 90.1% (inactive) | 105% (inactive) | 113% (inactive)
COC(=O)C1=CCCN(C)C1 | 107% (inactive) and 115% (inactive) | 101% (inactive) and 113% (inactive) | 97.7% (inactive) | 98.9% (inactive) and 96.1% (inactive) | 111% (inactive) and 110% (inactive) | 96.1% (inactive) and 101% (inactive) | 102% (inactive) and 108% (inactive) | 102% (inactive) and 124% (inactive) | 117% (inactive) and 109% (inactive)
